Measurements: PubChem BioAssay (NCATS)
Inconclusive results are not listed. A call without a number means that no potency is given here. A number with no mark means an inactive call. Activity calls are given as the source filed them. Calls come from the whole dose curve; as a rule, active = well fitted curve in the direction sought with a large enough effect; inconclusive = small, poorly fitted or top-dose-only effect, or another doubt; inactive = no such curve, though single readings can be large; an effect the other way counts as inactive or inconclusive.

Legend:
[1] = target: Rap guanine nucleotide exchange factor 3 (Homo sapiens) (UniProt O95398); test: Confirmatory qHTS for agonist of cAMP-regulated guanine nucleotide exchange factor 3 (EPAC1) (AID 1645881);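 note: EPAC1 catalysed release of BODIPY-GDP from Rap1B seen as fluorescence loss; nearly all actives have a fitted effect of over 75% in size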
Sequence of Rap guanine nucleotide exchange factor 3 (Homo sapiens) (O95398 whole entry, looked up): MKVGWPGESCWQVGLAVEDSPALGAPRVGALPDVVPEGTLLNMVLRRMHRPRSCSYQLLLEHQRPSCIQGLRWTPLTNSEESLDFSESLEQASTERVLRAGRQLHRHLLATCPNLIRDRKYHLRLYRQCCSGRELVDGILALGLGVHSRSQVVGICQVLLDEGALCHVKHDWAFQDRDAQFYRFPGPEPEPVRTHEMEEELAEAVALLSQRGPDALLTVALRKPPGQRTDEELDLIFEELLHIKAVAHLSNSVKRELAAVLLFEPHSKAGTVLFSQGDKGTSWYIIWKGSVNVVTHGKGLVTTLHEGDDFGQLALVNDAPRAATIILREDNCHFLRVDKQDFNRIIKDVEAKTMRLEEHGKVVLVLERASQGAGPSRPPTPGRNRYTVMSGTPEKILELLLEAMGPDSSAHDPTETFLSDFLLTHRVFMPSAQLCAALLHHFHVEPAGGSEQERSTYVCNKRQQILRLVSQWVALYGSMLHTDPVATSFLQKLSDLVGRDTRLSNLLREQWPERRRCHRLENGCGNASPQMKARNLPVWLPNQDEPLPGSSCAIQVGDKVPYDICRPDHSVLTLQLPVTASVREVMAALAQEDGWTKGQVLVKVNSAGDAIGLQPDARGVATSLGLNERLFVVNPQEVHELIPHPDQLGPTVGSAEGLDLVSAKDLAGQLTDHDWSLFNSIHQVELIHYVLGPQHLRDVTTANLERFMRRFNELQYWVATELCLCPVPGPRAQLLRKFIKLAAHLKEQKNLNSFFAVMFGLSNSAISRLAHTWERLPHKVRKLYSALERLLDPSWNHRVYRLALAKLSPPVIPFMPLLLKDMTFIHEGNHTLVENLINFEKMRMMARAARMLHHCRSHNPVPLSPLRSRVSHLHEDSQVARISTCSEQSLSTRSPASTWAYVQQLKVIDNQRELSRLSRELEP

[2] = target: Rap guanine nucleotide exchange factor 4 (Homo sapiens) (UniProt Q8WZA2); test: Confirmatory qHTS for agonist of cAMP-regulated guanine nucleotide exchange factor 4 (EPAC2) (AID 1645884);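 note: nucleotide exchange releases bodipy-GDP from Rap1 and this lowers its fluorescence; nearly all actives have a fitted effect of over 65% in size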
Sequence of Rap guanine nucleotide exchange factor 4 (Homo sapiens) (Q8WZA2 whole entry, looked up): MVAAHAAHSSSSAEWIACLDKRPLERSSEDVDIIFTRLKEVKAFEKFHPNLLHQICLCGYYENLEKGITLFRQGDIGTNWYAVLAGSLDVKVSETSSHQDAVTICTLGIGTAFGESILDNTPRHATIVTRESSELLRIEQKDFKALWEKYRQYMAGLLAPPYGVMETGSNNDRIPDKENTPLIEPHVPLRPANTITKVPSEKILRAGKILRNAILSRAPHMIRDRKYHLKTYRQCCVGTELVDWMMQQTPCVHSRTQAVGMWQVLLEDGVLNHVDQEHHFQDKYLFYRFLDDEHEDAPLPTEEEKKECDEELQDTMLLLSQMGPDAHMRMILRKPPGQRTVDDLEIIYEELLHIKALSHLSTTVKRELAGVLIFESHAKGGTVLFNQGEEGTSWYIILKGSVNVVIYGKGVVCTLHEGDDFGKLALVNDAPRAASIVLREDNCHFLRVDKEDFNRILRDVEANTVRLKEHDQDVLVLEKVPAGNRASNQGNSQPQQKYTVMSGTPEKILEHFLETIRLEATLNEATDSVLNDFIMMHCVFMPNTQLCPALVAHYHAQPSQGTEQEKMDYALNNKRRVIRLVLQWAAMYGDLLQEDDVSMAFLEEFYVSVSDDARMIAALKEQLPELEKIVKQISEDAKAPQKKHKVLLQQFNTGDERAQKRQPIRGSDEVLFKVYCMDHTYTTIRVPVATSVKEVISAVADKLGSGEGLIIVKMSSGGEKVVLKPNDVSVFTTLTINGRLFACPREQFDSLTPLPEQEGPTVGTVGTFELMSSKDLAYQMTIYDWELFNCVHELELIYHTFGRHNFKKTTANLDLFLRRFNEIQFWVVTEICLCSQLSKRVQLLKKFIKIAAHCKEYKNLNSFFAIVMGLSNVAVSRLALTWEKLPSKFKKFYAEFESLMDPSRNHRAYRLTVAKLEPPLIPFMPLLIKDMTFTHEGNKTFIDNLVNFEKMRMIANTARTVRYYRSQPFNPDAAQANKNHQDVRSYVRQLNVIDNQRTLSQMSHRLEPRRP

[3] = target: Rap guanine nucleotide exchange factor 4 (Homo sapiens) (UniProt Q8WZA2); test: Confirmatory qHTS for antagonist of cAMP-regulated guanine nucleotide exchange factor 4 (EPAC2) (AID 1645885); note: nearly all actives have a fitted effect of over 25% in size; note: potency is the fitted concentration of half-maximal effect
[4] = target: Rap guanine nucleotide exchange factor 3 (Homo sapiens) (UniProt O95398); test: Counterscreen qHTS for antagonist of cAMP-regulated guanine nucleotide exchange factor 3 (EPAC1) (AID 1645888);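 note: fluorescence loss as bound BODIPY-GDP is released from Rap1B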
How it was run: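 Measured: fluorescence of BODIPY-GDP bound to Rap1B, which falls as exchange proceeds. Conditions include 50 uM competing GDP, 5 and 30 min reads, and a later cAMP challenge for antagonist detection.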

Compound | Potency [1] | Potency [2] | Potency [3] | Potency [4] | activation [2] | activity change, negative = inhibition [4] | outcome [3]
O=C1c2ccccc2C(=O)C12OC2c1cccc2ccccc12 (stereo not drawn) | inactive | inactive | inactive | inactive |  |  | 
O=C(O)c1ccc(-c2nc(-c3ccc(Cl)cc3Cl)cs2)cc1 | inactive |  | inactive |  | 10.1% [at 17.1 µM, percent relative to cAMP agonist control] | -4.87% [at 30.8 µM] | 
CSc1ccccc1C(=O)N(C)C(c1ccccc1)c1ccccc1 | inactive | inactive | 26.9 µM (active) | inactive |  |  | 
CN1CCN(c2cc(N3CCN(C(=O)c4ccco4)CC3)c3c4c(onc24)-c2ccccc2C3=O)CC1 | inactive | inactive | inactive | inactive |  |  | 
CCOc1ccc(C(=O)N2CC(=O)Nc3ccc(C)cc3C2c2ccc(F)cc2)cc1OCC (stereo not drawn) | inactive | inactive |  | inactive |  |  | inactive [at 12.7 µM]
Cc1cc(/C=C2\SC(=S)NC2=O)c(C)n1-c1cccc(O)c1 | inactive | inactive | inactive | inactive |  |  | 
O=C1CCCC2=C1C(c1ccc(O)c(O)c1)Nc1ccc3ccccc3c12 (stereo not drawn) | inactive | inactive | inactive | inactive |  |  | 
C[C@H]1CN([C@@H](C)CO)S(=O)(=O)c2ccc(Br)cc2O[C@@H]1CN(C)Cc1cccc(F)c1 | inactive |  | inactive |  | 15% [at 17.1 µM, percent relative to cAMP agonist control] | -8.18% [at 30.8 µM] | 
COc1cc(/C=C2\SC(=O)N(c3cccc(Cl)c3)C2=O)cc([N+](=O)[O-])c1O | inactive | inactive | inactive | inactive |  |  | 
COc1ccc(NC(=O)CSc2nc(O)cc(=O)n2-c2ccc(OC)cc2)cc1 | inactive | inactive | inactive | inactive |  |  | 
CCOC(=O)c1ccccc1NC(=O)c1c(C)oc2ncnc(N3CCOCC3)c12 | inactive | inactive | inactive | inactive |  |  | 
CCn1c(=O)c(C(=O)Nc2ccccc2S(N)(=O)=O)c(O)c2ccccc21 | inactive | inactive | inactive | inactive |  |  | 
O=C(Nc1ccccc1)C1=C(O)CC(c2ccc(Cl)cc2)N2CCN=C12 (stereo not drawn) | inactive | inactive | inactive | inactive |  |  | 
S=c1[nH]nc(-c2cc(-c3ccccc3)n[nH]2)n1/N=C/c1cccc(Cl)c1 | inactive | inactive | inactive | inactive |  |  | 
OC(CSc1ccccc1)CN1CCN(c2cccc(Cl)c2)CC1 (stereo not drawn) | inactive |  | inactive |  | 5.38% [at 17.1 µM, percent relative to cAMP agonist control] | 12.2% [at 30.8 µM] | 
CCSc1nc2c([nH]c3ccccc32)c(=O)n1-c1cccc(OC)c1 | inactive | inactive | inactive | inactive |  |  | 
C=CCN1C(=O)[C@@H]2Cc3c([nH]c4ccccc34)C(c3ccc(O)cc3)N2C1=S (stereo partly drawn) | inactive | inactive | inactive | inactive |  |  | 
COc1ccc(NC(=O)Cn2ncc(Cl)c(Cl)c2=O)cc1S(=O)(=O)N1CCOCC1 | inactive |  | inactive |  | -6.12% [at 17.1 µM, percent relative to cAMP agonist control] | 1.4% [at 30.8 µM] | 
Cc1ccc(C)c(Cn2c(C3CC(=O)N(c4ccccc4C)C3)nc3ccccc32)c1 (stereo not drawn) | inactive | inactive | inactive | inactive |  |  | 

Compound | Potency [1] | Potency [2] | Potency [3] | Potency [4] | activation [2] | activity change, negative = inhibition [4] | outcome [3]
N=C1/C(=C\c2ccc(-c3cccc(Cl)c3)o2)C(=O)N=C2SC=C(c3ccccc3)N12 | inactive | inactive | inactive | inactive |  |  | 
COC(=O)[C@]12CCCCC=C1N(CCC1=CCCCC1)C(=O)[C@H](CC(=O)NCc1cccc(C(F)(F)F)c1)C2 | inactive |  | inactive |  | 0% [at 17.1 µM, percent relative to cAMP agonist control] | -9.47% [at 30.8 µM] | 
CC(C)(C)C(C(=O)n1cccc1C#N)c1ccccc1 (stereo not drawn) | inactive |  | inactive |  | 5.44% [at 17.1 µM, percent relative to cAMP agonist control] | 3.86% [at 30.8 µM] | 
CC(C)C1COC(c2cccn2Cc2ccccc2Cl)=N1 (stereo not drawn) | inactive |  | inactive |  | 14.2% [at 17.1 µM, percent relative to cAMP agonist control] | -4.02% [at 30.8 µM] | 
CC(=O)c1ccc(OCc2nnn(CC(=O)NS(=O)(=O)c3ccc(C)cc3)c2-c2ccccc2)cc1 | inactive |  | inactive |  | 1.38% [at 17.1 µM, percent relative to cAMP agonist control] | -5.72% [at 30.8 µM] | 
Oc1ccc(NCc2ccccc2OCc2ccccc2F)cc1 | inactive | inactive | inactive | inactive |  |  | 
CC(C)Cc1ccc(CN2CCCC(NC(=O)c3cnc4ccccn4c3=O)C2)cc1 (stereo not drawn) | inactive |  | inactive |  | 12.4% [at 17.1 µM, percent relative to cAMP agonist control] | 5.64% [at 30.8 µM] | 
COC(=O)Cn1c(CN2CCc3ccccc3C2)nc2c1c(=O)n(C)c(=O)n2C | inactive | inactive | inactive | inactive |  |  | 
O=c1c([N+](=O)[O-])cn(Cc2ccccc2)c(=O)n1Cc1ccccc1 | inactive |  | inactive |  | 6.36% [at 17.1 µM, percent relative to cAMP agonist control] | -12.8% [at 30.8 µM] | 
CS(=O)(=O)c1ccc(C(=O)NCCN2C(=O)S/C(=C\c3cccnc3)C2=O)cc1[N+](=O)[O-] | inactive |  | inactive |  | 1.36% [at 17.1 µM, percent relative to cAMP agonist control] | -27.7% [at 30.8 µM] | 
Cc1ccc(-n2nc3ccc(NC(=O)/C=C/c4ccco4)cc3n2)cc1C | inactive | inactive | inactive | inactive |  |  | 
Brc1cc2c(cc1CSc1ncccn1)OCO2 | inactive |  | inactive |  | -6.54% [at 17.1 µM, percent relative to cAMP agonist control] | -28.4% [at 30.8 µM] | 
COc1ccc(Cl)cc1NC(=O)CN(C)C(=O)c1cc(-c2ccncc2)nc2ccccc12 | inactive | inactive | inactive | inactive |  |  | 
CCOc1ccccc1NC(=O)CN1C(=O)COc2ccc(S(=O)(=O)NC3CCCC3)cc21 | inactive | inactive |  | inactive |  |  | inactive [at 12.7 µM]
Cc1cc(N2CCOCC2)ccc1/C=C1/SC(=O)NC1=O | inactive | inactive | inactive | inactive |  |  | 
COn1c2c(c3c4nonc4ccc31)CCCC2 | inactive | inactive | inactive | inactive |  |  | 
COc1cc2c(cc1OC)C(COc1cc(C)cc(C)c1)N(C(C)=O)CC2 (stereo not drawn) | inactive |  | inactive |  | -1.36% [at 17.1 µM, percent relative to cAMP agonist control] | -10.1% [at 30.8 µM] | 
CCOC(=O)c1cc2c(=O)n3ccccc3nc2n(Cc2ccco2)c1=NC(=O)c1c(F)cccc1Cl | inactive | inactive | inactive | inactive |  |  | 
